A selection: hits, their analogues and other compounds. The true share with any hit is near 2.6%.
ABHD5-PLIN5 inh – inhibitors of human ABHD5-perilipin-5 interaction; Q00G26+Q8WTS1; Split G. princeps luciferase complementation, luminescence, 4 h; inhibition, % at 4 µM; 0.78% of 360,000 active; AID 602281;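 active means inhibition above the mean inhibition across every tested compound plus 3 SD, cut at about 22% in these data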;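 further: 0% = DMSO only wells and the 100% control is not disclosed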
Exocytosis inh – blocks lytic granule exocytosis; TALL-104 LAMP-1 surface exposure, flow cytometry; cells stimulated with thapsigargin and PMA; inhibition, % at 10 µM; 0.66% of 360,000 active;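 active means inhibition above about 55%, limit read from the data; inconclusive means no clear call, values can overlap the other calls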
Rce1 inh – blocks yeast Ras-converting enzyme. Q03530. yeast membranes, quenched prenylated peptide cleavage fluorescence. calls only. 0.27% of 290,000 active. AID 2563;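 active means fall in fluorescence gain of 50% or more versus controls, with final raw signal at or below 3038400; inconclusive means same 50% fall but final raw signal above 3038400; inactive means fall in fluorescence gain under 50%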;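 further: plate controls were neutral control wells for no effect and wells lacking membranes for full effect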
Target sequence (Q03530 whole entry, looked up): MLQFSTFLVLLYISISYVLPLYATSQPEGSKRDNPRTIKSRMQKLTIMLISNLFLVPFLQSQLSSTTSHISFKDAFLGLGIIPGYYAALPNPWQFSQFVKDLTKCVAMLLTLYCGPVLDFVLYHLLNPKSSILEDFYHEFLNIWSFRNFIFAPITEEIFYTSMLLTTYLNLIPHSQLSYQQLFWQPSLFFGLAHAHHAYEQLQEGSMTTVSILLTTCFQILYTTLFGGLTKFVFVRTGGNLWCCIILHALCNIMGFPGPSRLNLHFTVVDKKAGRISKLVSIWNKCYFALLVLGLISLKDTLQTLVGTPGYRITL
M18AAP inhibitor – PfM18AAP enzyme inhibition | inhibition, % at 7.35 µM | recombinant PfM18AAP, H-Glu-NHMec fluorogenic cleavage | 1.2% of 290,000 active;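 active means inhibition above the campaign mean inhibition over all tested compounds plus 3 SD, cut at about 28% in these data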;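 further: 0% = plate median of test compound wells and 100% = 2 mM ZnCl2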
Platelet DG rel – modulates dense granule release in human platelets | AID 1663 | human platelet-rich plasma, SFLLRN dense granule ATP release, luminescence | inhibition, %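 (compounds screened at 7.5 µM in platelet-rich plasma)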 | 0.22% of 300,000 active;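 active means mean replicate score, as percent of positive control, at or above 50; inconclusive means mean below 50 but at least one replicate at or above 50; inactive means mean and every replicate below 50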
* = called active by the depositor; i = inactive; ? = inconclusive; . = not tested or not shown; + = active, no number.

SMILES | ABHD5-PLIN5 inh | Exocytosis inh | Rce1 inh | M18AAP inhibitor | Platelet DG rel
COCCCNC(=S)NCCNc1nc2cc(C)cc(C)c2cc1C#N | 3 | 2 | + | 9 | 5
O=C1CCC/C(=N/NC(=O)c2cc(NS(=O)(=O)c3cccs3)cc(NS(=O)(=O)c3cccs3)c2)C1 | 5 | 0 | i | 30* | -13
CSc1ccccc1C(=O)Nc1ncc(C)s1 | -1 | -1 | i | 10 | 55*
COc1cc(/C=C2/NC(=O)N(CC(=O)Nc3ccc(C)cc3)C2=O)ccc1Oc1ccc([N+](=O)[O-])cn1 | 3 | -4 | i | -6 | 3
CCOC(=O)c1c2c3c(c(Cl)ccc3[nH]c1=O)C(=O)c1ccccc1-2 | 4 | 92* | i | -6 | -10
CCOC(=O)c1c(C)n(C)c2ccc(OC(C)=O)cc12 | 10 | -2 | i | 0 | 0
COc1cccc(/C=N/Nc2nc3ccccc3[nH]2)c1O | 2 | 2 | i | 30* | 6
CN(CC(=O)Nc1ccc(F)cc1)C(=O)CN1C(=O)NC(CCc2ccccc2)C1=O (configuration not stated) | 4 | -1 | . | . | .
CSc1nsc2nc(=O)c(/C=C3\C(C)=Nc4ccc(C)cc43)c(N)n12 | -6 | 78* | i | 2 | 1
c1ccc(C2=Nc3ccccc3OC2)cc1 | -10 | -2 | i | 31* | 2
CC(C)CC(OC(=O)c1nsc(Cl)c1Cl)C(=O)NCc1cccs1 (configuration not stated) | 5 | 0 | i | 10 | 1
CN(C)c1nc(=NCc2ccco2)ss1 | 90* | 76* | i | 47* | -9
Cc1ccc(C(=O)N/C(=C\c2cn(C)c3ccccc23)C(=O)NCCCN2CCOCC2)cc1 | 0 | 26 | i | 2 | -12
CCN(CC)c1ccc(C2C(C(=O)OCCOC(C)C)=C(C)NC3=C2C(=O)CCC3)cc1 (configuration not stated) | -7 | -1 | i | -3 | 3
CC[n+]1c(/C=C(\C)OC)sc2ccccc21 | 0 | 2 | . | 23 | .
c1csc(-c2nc3ccccc3[nH]2)c1 | 3 | -3 | . | -4 | .
Cc1ccc(CNc2ccc([N+](=O)[O-])cc2C(N)=O)cc1 | -14 | 13 | . | . | .
CCN1C/C(=C\c2cccc([N+](=O)[O-])c2)C(=O)/C(=C/c2cccc([N+](=O)[O-])c2)C1 | 21 | 83* | . | 4 | .
Cc1ccc2nc(-c3ccco3)c(CC(C)(C)C)n2c1 | 3 | -1 | . | . | .
O=C(Nc1ccccc1NC(=O)c1csnn1)c1csnn1 | 0 | -4 | i | 73* | 4
CC1(C)Nc2ccc(O)cc2-c2c1ssc2=S | -19 | -1 | i | 15 | -4
COc1ccc(CCNC(=O)C2C3CCC(C3)C2C(=O)O)cc1OC (configuration not stated) | 3 | 1 | i | 0 | 3
Cc1ccc(NC(=S)NNC(=O)Nc2ccccc2)cc1 | -13 | 1 | i | 42* | -3
COc1ccc(C(NC(=O)/C=C\c2ccco2)c2ccc(OC)c(OC)c2)cc1 (configuration not stated) | 22* | -4 | i | -37 | -3
CCN1CCN(Cc2nc3c(c(=O)[nH]c(=O)n3C)n2Cc2ccccc2Cl)CC1 | -5 | 5 | i | 4 | 65*
SMILES | ABHD5-PLIN5 inh | Exocytosis inh | Rce1 inh | M18AAP inhibitor | Platelet DG rel
Cc1ccc(/C=C/C(=O)Nc2ccc(N(C)C)cc2)o1 | 1 | 1 | i | -3 | 6
O=C(COc1ccccc1[N+](=O)[O-])N/N=C/c1cccs1 | 0 | -4 | i | 5 | 0
Oc1c(Br)cc(Br)cc1C=Nc1cccc2ncccc12 | -25 | 67* | i | . | 4
C/C(Cn1nnc2ccccc21)=N\OC(=O)c1ccccc1C | 0 | -1 | i | -2 | -1
CC(=O)N(C)c1ccc(NC(=O)/C=C/c2ccccc2Cl)cc1 | 7 | -4 | + | -7 | 2
Cc1ccc(-c2c(C#N)c(N)n(-c3ccccc3)c(=O)c2C#N)cc1 | -2 | -5 | i | -1 | 54*
CN(c1ccccc1)c1ccc(/C=C/[N+](=O)[O-])cc1 | 88* | 8 | i | 18 | 15
CC(=O)Nc1cccc(-c2nc3ccccc3[nH]2)c1 | -1 | -4 | i | -3 | 2
Cc1csc(NC(=O)c2cn3ccccc3n2)n1 | -1 | -1 | i | -13 | 57*
CN(C)C(=O)CCc1ccc2c3c([nH]c2c1)[C@]1(C)[C@@H](C(=O)N2CCCCC2)C[C@H](CC(=O)NCCc2ccccn2)C(=O)N1CC3 | 0 | -3 | . | . | .
CCOC(=O)c1c(C2COc3ccccc3O2)csc1NC(=O)c1ccccc1 (configuration not stated) | 2 | 3 | + | -9 | 4
COC(=O)C1=C(C)NC2=C(C(=O)CCC2)C1c1ccsc1 (configuration not stated) | . | . | i | -1 | 0
CCC(C)n1nnc2c(=O)oc3ccccc3c21 (configuration not stated) | 3 | -6 | i | -3 | -1
COc1ccc(Br)cc1C(=O)Nc1cc(C)cc(C)c1 | -8 | -3 | + | -1 | 0
C/C(CC(=O)C(F)(F)F)=N\NC(=O)/C(C#N)=C/N(C)C | 0 | -6 | i | 23 | 3
COc1ccccc1N=c1oc2cc(O)ccc2cc1C(N)=O | -5 | -1 | ? | 1 | 57*
O=C(NCCC1=CCCCC1)C1CCCN(S(=O)(=O)c2cnc[nH]2)C1 (configuration not stated) | 2 | -3 | i | -2 | 2
COc1ccc(C2Nc3ccccc3C(=O)N2Cc2ccccc2)cc1OC (configuration not stated) | -5 | 7 | i | . | 17
CC(C)(CCC(=S)N1CCOCC1)C1CCCCC1 | 2 | -17 | . | 30* | 1
CNC(=S)N/N=C/c1cn(CCOc2ccccc2OC)c2ccccc12 | -4 | 7 | i | 3 | -3
Oc1ccc(Br)cc1C=Nc1ccc(Cl)cc1 | -1 | 4 | i | 0 | 1
O=c1[nH]c2c(s1)C=Nc1ccccc1N2 | -19 | -8 | i | -8 | 77*
CCOc1ccc(C(=O)O/N=C(\N)c2ccccn2)cc1 | 4 | -7 | i | -6 | 81*
CC(=O)Oc1cccc(-c2nc3ccccc3c(=O)o2)c1 | 11 | 3 | i | -2 | 2
NS(=O)(=O)c1ccc(N=Nc2c(=O)[nH]n3c(=O)c4c([nH]c23)CCCC4)cc1 | 7 | 2 | i | 48* | 3
SMILES | ABHD5-PLIN5 inh | Exocytosis inh | Rce1 inh | M18AAP inhibitor | Platelet DG rel
COc1ccc(N/C=C2\CCOC2=O)cc1 | 5 | -3 | i | -1 | 12
CCOC(=O)N1CCN(Cc2cc(=O)oc3cc4c(cc23)CCC4)CC1 | 5 | 2 | i | -10 | 78*
O=C1C2Sc3[nH]c(=O)sc3C(c3ccccc3)C2C(=O)N1c1ccccc1 (configuration not stated) | -9 | -4 | i | 29* | 1
C=CCNc1oc(/C=C/c2ccccc2)nc1C#N | 1 | 3 | + | 6 | -4
O=C(Nc1ccc(F)cc1)Nc1cccnc1 | 1 | -4 | i | 7 | 7
O=C(C[n+]1cc(-c2ccc(Cl)c(Cl)c2)n2c1CCC2)N1c2ccccc2Sc2ccccc21 | 34* | -4 | i | 3 | -8
CC(CCc1ccccc1)NCc1cccc2ccccc12 (configuration not stated) | 9 | 44 | i | 4 | 1
CCN1CCN(C(=O)CNC(=O)c2nn(-c3ccc(OC)cc3)c(=O)c3ccccc23)CC1 | 5 | -17 | i | -7 | -1

Screening results: PubChem, several laboratories
